Test results reported in PubChem BioAssay AID504847 (National Center for Advancing Translational Sciences (NCATS), 2011).
In all, about 400,000 compounds went through this assay and about 3,700 (0.93%) were called active. Not shown: some 3% with an inconclusive outcome. Calls follow the shape of the dose curve; as a rule, active = well fitted inhibition curve with a large enough effect; inconclusive = small, poorly fitted or top-dose-only effect, or another doubt; inactive = no such curve, though single readings can be large or run the other way. The list comes from a sample in which actives are over-represented; it also holds similar structures and randomly drawn compounds.

biological target: Vitamin D3 receptor (Homo sapiens) (UniProt P11473); test: Inhibitors of the vitamin D receptor (VDR): qHTS; settings: VDR-SRC2-3 peptide fluorescence polarization, 2 h; max response, negative = inhibition: hits give low values
Sequence (P11473 whole entry, looked up): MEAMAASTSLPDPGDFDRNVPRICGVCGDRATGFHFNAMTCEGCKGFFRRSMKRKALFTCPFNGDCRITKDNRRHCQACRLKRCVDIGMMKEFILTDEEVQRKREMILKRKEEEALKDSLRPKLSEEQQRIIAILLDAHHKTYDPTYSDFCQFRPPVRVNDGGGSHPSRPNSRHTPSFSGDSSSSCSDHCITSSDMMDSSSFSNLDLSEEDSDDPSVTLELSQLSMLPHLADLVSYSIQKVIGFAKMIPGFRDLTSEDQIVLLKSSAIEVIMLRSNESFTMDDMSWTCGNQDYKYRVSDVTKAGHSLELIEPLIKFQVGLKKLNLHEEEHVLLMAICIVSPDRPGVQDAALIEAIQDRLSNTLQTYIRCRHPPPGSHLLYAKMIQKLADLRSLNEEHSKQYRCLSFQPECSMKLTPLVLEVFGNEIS
In short: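 VDR–SRC2-3 interaction, FP format. Cmpds 23 nl via pintool, brief spin, 2 h ambient incubation.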
% is scaled to controls: 0 for no effect and ±100 for the full control effect; potency is read from the fitted curve at half-maximal effect.

Max response, negative = inhibition, inactive:
COc1ccccc1CNc1nccn(-c2ccc(F)cc2)c1=O 6.76%
N#Cc1c(C(F)(F)F)cc(-c2ccc(Cl)cc2)nc1SCC(=O)O -2.18%
CC(C)(C)c1ccc(S(=O)(=O)N2CCN(C(=O)c3cc(-c4ccc(Br)cc4)n[nH]3)CC2)cc1 0.49%
CCCCc1ccc(NC(=O)CN2C(=O)NC(Cc3ccccc3)C2=O)cc1 (stereo not given) 3.7%
CCN1C(=O)c2ccccc2Sc2ccc(NC(=O)Cc3ccc(OC)cc3)cc21 7.46%
O=c1cnc2cnc(Nc3ccccc3)nc2n1Cc1ccc(F)cc1 -4.57%
CCC1CN(S(=O)(=O)c2cc(-c3cc(C)no3)ccc2C)c2cc(C)ccc2O1 (stereo not given) 10.7%
O=C(/C=C/c1cn(CC(O)CN2CCc3ccccc32)c2ccccc12)c1ccc(Br)cc1 (stereo not given) 25.1%
Cn1c(=O)c2c(ncn2CC(=O)Nc2cccc(C(F)(F)F)c2)n(C)c1=O 2.35%
COc1ccc(-c2nc3nc(C)cc(C)n3c2Nc2c(C)cccc2C)cc1 -18.2%
COc1cc(C(=O)N(Cc2ccc(C(C)C)cc2)C2CCS(=O)(=O)C2)cc(OC)c1OC (stereo not given) -4.09%
COc1cccc(-c2nc(Nc3ccncc3)c3ccccc3n2)c1 16.5%
COc1ccc2oc(-c3ccc(C)c(NC(=O)c4sc5ccccc5c4Cl)c3)nc2c1 -13.7%
CCn1c(CNC(=O)c2ccc(OC)c(OC)c2)nnc1SCC(=O)Nc1ccccc1 2.26%
Cc1c(-c2nc(-c3ccc4c(c3)OCO4)no2)nnn1-c1ccc(Br)cc1F 14.1%
CCOc1cc(C(=O)OCC(=O)Nc2cccc(C)c2)ccc1OCC(=O)N1CCOCC1 8.55%
Nc1ccc2c(c1)C(=Cc1cccnc1)c1ccccc1-2 -7.1%
Cc1ccccc1NC(=O)Cn1cc(C(=O)C2CC2)c2ccccc21 8.49%
Cc1sc2ncn(CC(=O)N3CCN(c4ccc(F)cc4)CC3)c(=O)c2c1S(=O)(=O)N1CCN(c2ncccn2)CC1 -10.1%
NCCCNCCCCN(CCCN)/[N+]([O-])=N/O 8.85%
COc1ccc(Cl)cc1NC(=O)CSc1nc(-c2cccs2)cc(C(F)(F)F)n1 -17%
Cc1nn2c(=O)cc(COC(=O)c3cccc(NC(=O)COc4ccccc4Cl)c3)nc2s1 9.23%
O=C(Nc1ccccc1N1CCCC1)c1ccc2ccccc2c1 -2.28%
COc1ccc(Br)cc1C1C2C=CCC(C)C2C(=O)N1Cc1ccccc1 (stereo not given) -6.47%
COc1ccc2[nH]c3c(c2c1)CCN(C(=O)CCC1CCCC1)C3c1ccc(F)cc1 (stereo not given) 12.3%
O=C(NCC1COc2ccccc2O1)C1(c2ccccc2)CCCC1 (stereo not given) -20%
CCC(C(=O)Nc1ccc(C(C)C)cc1)c1ccccc1 (stereo not given) -16.3%
O=C(CN1CCOCC1)Nc1cccc([N+](=O)[O-])c1 -1.57%
Cc1ccc(CNC(=O)CCc2c(C)nc3nc(CNC(=O)OC(C)(C)C)nn3c2C)cc1 6.84%
Cc1nc2ccccn2c(=O)c1NC(=O)c1c(F)cccc1F 13.4%
CCOc1ccccc1NC(=O)C1=C(C)Nc2ncnn2C1c1ccc(NC(C)=O)cc1 (stereo not given) 6.42%
COc1cccc2c1cc1c(=O)n(CC(=O)N3CCN(c4cccc(Cl)c4)CC3)nc(C)n12 -15.1%
O=C(Nc1c(C(=O)N2CCN(c3ccc(F)cc3)CC2)oc2ccccc12)c1ccco1 -2.38%
COc1cc(NC(=O)c2noc3c2CSc2ccccc2-3)cc(OC)c1OC 1.93%
Cc1ccc(CN2C(=O)SC(Nc3ccccc3)C2=O)cc1 (stereo not given) -7.63%
O=C(CSc1nnc(-c2ccccc2F)o1)Nc1cccc(C(F)(F)F)c1 -10.5%
Cc1csc(NC(=O)c2ccc(-c3ccc(Cl)cc3Cl)o2)n1 -1.72%
CCOC(=O)c1ccc(N2C(=O)c3n[nH]c(-c4ccco4)c3C2c2ccc(O)cc2)cc1 (stereo not given) -8.24%
COc1ccc(CC(=O)Nc2ccc(-c3nc4ccccc4s3)c(C)c2)cc1 -0.795%
COc1cccc(-c2nnc3n(CCc4ccccc4)c(=O)c4ccccc4n23)c1O 17.6%
COc1ccc(CCn2cc3c(c2-c2ccc(Br)cc2)c(=O)n(C)c(=O)n3C)cc1OC -7.8%
COc1cc(NC(=O)CSc2nc3nc(C)c(Cc4ccc(C)cc4)c(C)n3n2)cc(OC)c1OC 12.5%
O=C(CCCn1c(=O)c2cccn2c2cccnc21)NCc1ccc(F)cc1 8.91%
Cc1ccc(OCC(=O)Nc2ccc(OCc3cc(=O)n4c(C)csc4n3)cc2)cc1C -8.2%

Potency, active:
Cc1cccc(CS(=O)(=O)c2ncc(Cl)c(C(=O)Nc3ccc(F)cc3)n2)c1 50.1 µM
CCCCOc1ccc(CN2C(=O)C(=O)c3cc(Br)cc(C)c32)cc1OC 14.1 µM
CCOC(=O)N1CCN(C(c2cccnc2)c2ccc3cccnc3c2O)CC1 (stereo not given) 39.8 µM
O=C(O)[C@@H](S)[C@H](S)C(=O)O 17.8 µM
CC(=O)Oc1c2c(c3c(c1CC=C(C)C)O[C@@]14C(=CC5CC1C(C)(C)OC4(C/C=C(\C)C(=O)O)C5=O)C3=O)OC(C)(CCC=C(C)C)C=C2 (stereo not given in full) 3.16 µM
CN(C)S(=O)(=O)N1CCC(Oc2cccc(C(=O)NCCCC3CCCC3)c2)CC1 28.2 µM
CSc1nc(C)cc(SC(C(C)=O)C(=O)Nc2ccccc2)n1 (stereo not given) 79.4 µM
COC(=O)c1cccc(-n2[nH]nnc2=S)c1 79.4 µM
N#CC1=C(N)Oc2[nH]c(=S)[nH]c(=O)c2C12C(=O)Nc1ccccc12 (stereo not given) 44.7 µM
O=C(O)c1ccc2c(c1)C(=O)N(c1ccc(/C=C/C(=O)c3ccccc3)cc1)C2=O 20 µM
CCN1/C(=C/C(=S)Nc2ccccc2)Sc2ccccc21 70.8 µM
